# IL1B secr inh: inflammasome signaling inhibition, IL-1 beta readout; activity change, % at 57.5 µM; 360,000 tested, 4.7% active; AID 743279; THP-1 LPS/ATP IL-1B secretion, AlphaLISA, 16 h; hits give low values; in the data active = activity change below about -50%; inconclusive = mostly about -30% to -49%
#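 Secreted IL-1B measured by AlphaLISA bead assay after 16 h compound exposure of THP-1 cells; compounds (final up to 57.5 uM) added 1 h before LPS (250 ng/mL) and ATP (1.25 mM) stimulation; lower signal means less secretion.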
# Gal4-VP16 FLuc: counter-screen for ROR gamma inhibitors: Gal4-VP16 reporter; Drosophila S2 Gal4-VP16 UAS-luciferase, luminescence, 20 h; Potency, µM (doses to about 53.6 µM), for the others: top-dose activity, negative = inhibition, usual class: inhibitors; 310,000 tested, 3.5% active; AID 2546;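 also: Gal4-VP16 expression switched on by copper sulfate through the metallothionein promoter; potency is read from the fitted curve at half-maximal effect; nearly all actives have a fitted effect of over 50% in size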
# TDP1 cell CPT: growth inhibition of DT40 Tdp1-/-;hTDP1 cells with camptothecin (screen for TDP1 inhibitors). chicken DT40 Tdp1-/-;hTDP1 cells + 20 nM CPT, ATP luminescence, 48 h. Potency, µM (top dose mostly 46.2 µM), inactives show at the highest dose activity change, negative = growth inhibition, actives largely listed as inhibitors. 420,000 tested, 12% active. AID 686979; also: potency is read from the fitted curve at half-maximal effect; nearly all actives have a fitted effect of over 55% in size
#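 Chicken DT40 Tdp1-/- cells complemented with human TDP1, 400 cells/well, exposed to compounds plus 20 nM camptothecin for at least 48 h at 37 C; viability read as ATP content by CellTiter-Glo luminescence.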
# TDP1 cell noCPT: qHTS for Inhibitors of human tyrosyl-DNA phosphodiesterase 1 (TDP1): qHTS in cells in absence of CPT; DT40 Tdp1-/- hTDP1 cells, no CPT, ATP luminescence, 48 h; Potency, µM (titrated, usually from 46.2 µM), for the others: top-dose activity change, negative = growth inhibition, actives largely listed as inhibitors; 420,000 tested, 15% active; also: potency is read from the fitted curve at half-maximal effect; nearly all actives have a fitted effect of over 55% in size
#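 A cellular qHTS used chicken DT40 cells lacking endogenous Tdp1 but carrying stably transfected human TDP1. Compounds were applied without camptothecin, and cell growth kinetics were judged by ATP-dependent luminescence after ≥48 hr.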
# LDHA inh: blocks human lactate dehydrogenase A; purified LDHA, NADH/diaphorase-resazurin fluorescence; hits give low values; P00338; AID 1347041; activity change, % (values are at about 110 or 230 µM); 480,000 tested, 0.15% active; in the data active = activity change below about -30%; inconclusive = mostly about -25% to -30%;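 also: plate controls were DMSO wells for no effect and wells without enzyme for full effect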
#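 Enzyme activity of human lactate dehydrogenase 5 (2 nM; 0.06 mM NADH, 0.2 mM pyruvate, 5 min, RT) is measured via a resazurin/diaphorase fluorescence readout of residual NADH.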
# RORgamma inh: inhibitors of mouse ROR gamma transcriptional activity; Drosophila S2 Gal4-RORgamma UAS-luciferase reporter, 20 h; P51450; 310,000 tested, 5.4% active; Potency, µM (doses to about 53.6 µM), inactives show at the top dose activity change, negative = inhibition, most hits filed as inhibitors; AID 2551; also: potency is read from the fitted curve at half-maximal effect; nearly all actives have a fitted effect of over 60% in size
# Target sequence (P51450 whole entry, looked up, the tested form may be a part): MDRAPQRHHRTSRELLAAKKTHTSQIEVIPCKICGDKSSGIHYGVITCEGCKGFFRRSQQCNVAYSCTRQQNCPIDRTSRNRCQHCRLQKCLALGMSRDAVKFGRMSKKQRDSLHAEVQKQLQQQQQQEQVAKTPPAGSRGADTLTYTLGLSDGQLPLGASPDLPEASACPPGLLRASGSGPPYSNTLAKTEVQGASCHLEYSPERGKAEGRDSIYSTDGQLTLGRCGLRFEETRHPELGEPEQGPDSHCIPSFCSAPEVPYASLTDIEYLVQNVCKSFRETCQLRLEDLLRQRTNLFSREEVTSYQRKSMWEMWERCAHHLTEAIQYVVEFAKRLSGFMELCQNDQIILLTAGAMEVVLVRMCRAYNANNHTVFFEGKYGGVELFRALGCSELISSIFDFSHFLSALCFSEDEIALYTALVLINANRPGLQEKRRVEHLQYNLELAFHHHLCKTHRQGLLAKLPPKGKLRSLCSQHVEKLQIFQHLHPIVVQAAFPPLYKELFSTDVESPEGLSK
#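 Luciferase reporter read in Schneider cells carrying Gal4-RORγ (mouse) and UAS-Photinus luciferase; cells given compound 1 h before 700 uM copper sulfate induction, then incubated 20 h at ambient temperature.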
# The depositor's hits bear a star; ? = inconclusive; nt = no result shown; [ ] = another dose, or the depositor's remark. A selection: hits, their analogues and other compounds. The true share with any hit is near 18%. Unless noted, calls follow the shape of the dose curve; as a rule, active = well fitted curve in the direction sought with a large enough effect; inconclusive = small, poorly fitted or top-dose-only effect, or another doubt; inactive = no such curve, though single readings can be large; an effect the other way counts as inactive or inconclusive. Unless noted, % is scaled to controls: 0 for no effect and ±100 for the full control effect.
SMILES,IL1B secr inh,Gal4-VP16 FLuc,TDP1 cell CPT,TDP1 cell noCPT,LDHA inh,RORgamma inh
COc1cc2c(cc1NC(=O)COC(=O)CNC(=O)c1ccccc1)oc1ccccc12,-4,6.3µM*,1%,-18%,-5,11µM*
COc1cc2[nH]c(=S)n(Cc3ccccc3)c(=O)c2cc1OC,-19,5µM*,?,?,0,3.2µM*
COc1cccc(C(=O)Nc2c(C(=O)NC(C)(C)C)oc3ccccc23)c1,nt,nt,18µM*,?,6,nt
Cn1c(O)c(C2=Nc3ccccc3SC(c3cccc(O)c3)C2)c(=O)[nH]c1=O (stereo unspecified),nt,nt,nt,nt,-9,nt
Cc1cc(C)nc(N2CCN(c3ccc(F)cc3)CC2)n1,9,3%,-20%,3%,-10,-2%
Cn1nnnc1Sc1ncnc2scc(-c3ccccc3)c12,-104*,3%,15µM*,16µM*,-17,?
COc1ccc(CCC(=O)Nc2ccc(C)c(S(=O)(=O)N(C)C)c2)cc1OC,18,-9%,?,16µM*,0,45%
Cc1cccc(NC(=O)CSc2nc3ccccc3nc2N2CCCCC2)c1,-4,-6%,29µM*,?,-3,?
CNC(=O)c1nn(CN2CCN(C(c3ccccc3)c3ccccc3)CC2)c(=O)c2ccccc12,nt,nt,nt,nt,-8,nt
CCn1cnc2cc(NCc3ccc(OC)cc3)ccc21,1,0%,-25%,?,27,0%
CCN(CC)C(=O)C(C)N(C#N)c1nc(SC)nc(N(C)C)n1 (stereo unspecified),0,8%,-15%,-16%,-13,-20%
COc1cccc(CNC(=O)CCNS(=O)(=O)c2ccc3c(c2)CC(C)N3C(C)=O)c1 (stereo unspecified),-23,-2%,?,?,-14,-6%
Cn1nc(C(=O)Nc2nc(-c3ccc[nH]3)cs2)c2ccccc2c1=O,nt,nt,nt,nt,1,nt
COc1ccc(C(=O)c2[nH]c(N)c(C(N)=O)c2-c2ccc(OC)c(OC)c2)cc1,-1,nt,6%,-19%,4,nt
Nc1cccc(-c2nc3ccc(C(=O)c4ccccc4)cc3[nH]2)c1,49,-19%,0.73µM*,0.82µM*,-11,-22%
CCOc1ccc(NC(=O)CCc2c(C)c3ccc(C)cc3oc2=O)cc1,nt,nt,nt,nt,-23,nt
COc1cccc(NC(=O)Cc2c(C)c3c(O)cc(C)cc3oc2=O)c1,nt,nt,nt,nt,3,nt
Cc1nc(NC(=O)c2cc3c(s2)CCCCC3)sc1C(=O)N(C)C,-53*,21%,?,?,0,16%
c1ccc(-c2cn(-c3ccccc3)c3[n+]2CCCS3)cc1,-1,-12%,3.3µM*,3.7µM*,-1,18%
N=c1nc(N)c(N)c(N)n1O,nt,nt,nt,nt,54,nt
CCCCN1CC[C@H]2C=CC[C@@H](C(=O)Nc3ccc(Cl)cc3Cl)[C@H]2C1=O,-19,nt,16µM*,?,-1,nt
O=C(c1nn(Cc2ccccc2)c(=O)c2ccccc12)N1CCN(C(=O)C2CC2)CC1,nt,nt,nt,nt,-12,nt
Cc1cc(C(=O)NCC2CCC3(CCN(Cc4ccc5ccccc5c4)CC3)O2)n(C)n1 (stereo unspecified),nt,nt,21µM*,16µM*,nt,nt
CCOC(=O)C(Cc1ccccc1)NC(=O)CCc1c(C)nc2ncnn2c1C (stereo unspecified),-5,-1%,?,-16%,-3,8%
Cc1ccccc1Nc1nc2c(c(=O)[nH]c(=O)n2C)n1CC(=O)O,nt,nt,nt,nt,31,nt
SMILES,IL1B secr inh,Gal4-VP16 FLuc,TDP1 cell CPT,TDP1 cell noCPT,LDHA inh,RORgamma inh
Clc1ccc(C2[C@H]3CN(Cc4ccc(-c5ccccc5)cc4)[C@H](c4ccccc4)C34CC2(c2cccnc2)C4)cn1 (stereo partly specified),nt,2%,nt,nt,nt,-16%
Cc1cccc(C)c1NC(=O)CCCSc1nc2ccccc2s1,18,12%,?,?,-4,-9%
O=C(c1ccc2snnc2c1)N1CCN(c2ccccn2)CC1,-85*,4%,-4%,-9%,-9,22%
Cc1cc(CSc2ccc3c(c2)NC(=O)CO3)no1,nt,nt,nt,nt,5,nt
COc1ccc(CNC(=O)CN(c2ccc(C(C)=O)cc2)S(=O)(=O)c2ccc(C)cc2)cc1OC,3,nt,12%,-5%,-2,nt
CCc1cccc(C)c1NC(=O)Cn1ncc2c3ccccc3n(Cc3ccccc3)c2c1=O,nt,nt,10µM*,8.2µM*,-7,nt
COc1ccc(CN(C)C(=O)c2ccc(COc3ccccc3)cc2)c(OC)c1,-8,6%,18µM*,9.2µM*,3,39%
CCOC(=O)[C@]12CCC=C1N(CCC1=CCCCC1)C(=O)[C@H](CC(=O)N1CCSCC1)C2,28,nt,18µM*,?,1,nt
CC(C)Cn1c(=O)c2sccc2n2c(CCCC(=O)Nc3ccc(Cl)cc3)nnc12,nt,nt,?,18µM*,-3,nt
Nc1cccc(OCCc2ccccn2)c1,nt,nt,nt,nt,11,nt
Cc1ccccc1NC(=O)CSc1nc2c(oc3ccccc32)c(=O)n1-c1ccccc1F,nt,nt,?,23µM*,-3,nt
CCn1c(=O)c2sccc2n2c(CCC(=O)Nc3cc(C)cc(C)c3)nnc12,nt,nt,-1%,-3%,-8,nt
O=C(N/N=C/C(Br)=C\c1ccccc1)c1ccc2nc[nH]c2c1,-90*,7.9µM*,10µM*,15µM*,-1,14µM*
O=C(NCc1ccc2c(c1)OCO2)c1cc2n(n1)C(C(F)(F)F)CC(c1ccc3c(c1)OCO3)N2 (stereo unspecified),0,6%,?,-14%,-1,?
CCN(CC)c1ccc(CNc2ccc3c(c2)ncn3C(C)(C)C)cc1,-24,-16%,16µM*,?,6,-14%
